Growth data for eleven compounds are collected here from PubChem BioAssay (NCI).

The panel holds about 83,000 compounds, 20% with a hit somewhere; the sample as a whole holds those more often.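 In brief: 96-well plates, 48 h treatment, single concentration, percent growth endpoint.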 Unmarked numbers belong to inactive results. Calls of active or inactive are those of the source. The calls were made as follows: active = growth percent below 10; inactive = the rest.

Test systems include NCI-H226 lung; HOP-62 NSCLC; NCI-H460 lung; HOP-92 NSCLC; NCI-H522 lung; A549/ATCC NSCLC; 786-0 renal; COLO 205 colon; DU-145 prostate; K-562 leukemia; MALME-3M melanoma; MDA-MB-231 breast; RXF 393 renal; SF-268 CNS; SF-295 CNS; SF-539 CNS; UACC-257 melanoma; M14 melanoma; NCI-H322M lung.
What all share (test): NCI-60 one-dose screen, 48 h (100 = growth as untreated, 0 = no growth, -100 = all killed)
Settings in all cases: 10 µM unless noted

For the compound `NS(=O)(=O)c1ccc(C(=O)N=Nc2c(O)[nH]c3ccc(Cl)cc23)cc1`, the growth in the experiment on NCI-H226 lung was 103%; in the experiment with HOP-62 NSCLC, 100%; with NCI-H460 lung it was 106%; in the experiment with HOP-92 NSCLC it was 103%; in the experiment on NCI-H522 lung, 89.3%; in the experiment on A549/ATCC NSCLC it was 104%. The growth was 102% with 786-0 renal; 120% in the experiment with COLO 205 colon; 102% with DU-145 prostate; 98.3% in the experiment with K-562 leukemia; 90.3% in the experiment on MALME-3M melanoma; 98.7% with MDA-MB-231 breast. In addition, the growth is 109% with RXF 393 renal; 91.9% in the experiment with SF-268 CNS; 98.7% with SF-295 CNS; 96.4% in the experiment on SF-539 CNS; 103% in the experiment on UACC-257 melanoma; 102% in the experiment on M14 melanoma.
For the compound `C#CCOc1ccc2nc(CCl)c(Cl)c(Nc3cccc(C(F)(F)F)c3)c2c1`, the growth in the experiment on NCI-H226 lung is 84.7%; with NCI-H322M lung, 98.1%; in the experiment with HOP-62 NSCLC it was 93%; in the experiment with NCI-H460 lung it was 105%; in the experiment on HOP-92 NSCLC, 94.6%; in the experiment with NCI-H522 lung, 36.4%. Also, the growth in the experiment on A549/ATCC NSCLC was 94.7%; in the experiment with 786-0 renal it was 76%; with COLO 205 colon, 80%; in the experiment with DU-145 prostate, 72%; in the experiment with K-562 leukemia it was 38.8%; with MALME-3M melanoma it was 59.5%. Further, the growth in the experiment on MDA-MB-231 breast was 55%; with RXF 393 renal it was 84.1%; in the experiment on SF-268 CNS, 85.3%; in the experiment with SF-295 CNS, 88%; with SF-539 CNS it was 104%; in the experiment with UACC-257 melanoma it was 93.7%. In addition, in the experiment with M14 melanoma, the growth is 81.4%.
On to `c1cc(OCCN2CCCCCC2)ccc1CNc1ccc2nc(CCC3CCCCC3)[nH]c2c1`, for which the growth was 60.8% in the experiment with NCI-H226 lung; 81.7% in the experiment on NCI-H322M lung; 60.5% in the experiment with HOP-62 NSCLC; 68.3% with NCI-H460 lung; 23.3% in the experiment on HOP-92 NSCLC; 68.5% in the experiment with NCI-H522 lung. The growth was 70.8% in the experiment with A549/ATCC NSCLC; 54.2% in the experiment on 786-0 renal; -48% (active) with COLO 205 colon; 69.8% in the experiment with DU-145 prostate; 3.02% (active) in the experiment on K-562 leukemia; -72.6% (active) in the experiment with MALME-3M melanoma. Besides, the growth in the experiment with MDA-MB-231 breast is 25.5%; in the experiment with RXF 393 renal, 56.2%; in the experiment on SF-268 CNS, 69.9%; with SF-295 CNS, 79.1%; in the experiment with SF-539 CNS, 72.8%; with UACC-257 melanoma it was 31.8%. Besides, the growth with M14 melanoma was -69.9% (active).
`COc1ccc(Oc2ccc(/C=C/C(=O)c3ccc(OC)c(OC)c3)cc2)cc1`: the growth was 90.9% in the experiment on NCI-H226 lung; 86.7% in the experiment with NCI-H322M lung; 118% in the experiment with HOP-62 NSCLC; 93.9% in the experiment with NCI-H460 lung; 83.7% with HOP-92 NSCLC; 57.4% in the experiment on NCI-H522 lung. For the same compound, the growth is 81.8% in the experiment with A549/ATCC NSCLC; 103% in the experiment on 786-0 renal; 91.9% with COLO 205 colon; 76.6% in the experiment on DU-145 prostate; 66% in the experiment on K-562 leukemia; 92.9% in the experiment on MALME-3M melanoma. Further, the growth is 94.3% in the experiment with MDA-MB-231 breast; 101% in the experiment with RXF 393 renal; 97.1% with SF-268 CNS; 87% in the experiment with SF-295 CNS; 100% in the experiment with SF-539 CNS; 78.6% in the experiment on UACC-257 melanoma. Further, in the experiment on M14 melanoma, the growth is 92.9%.
Turning to `O=C1/C(=C/c2cccc(Br)c2)COc2ccc(O)cc21`, the growth was 101% with NCI-H226 lung; 97.4% in the experiment on NCI-H322M lung; 86.6% in the experiment on HOP-62 NSCLC; 92.2% with NCI-H460 lung; 46% in the experiment on HOP-92 NSCLC; 18.9% with NCI-H522 lung. Besides, the growth in the experiment with A549/ATCC NSCLC is 66.2%; in the experiment on 786-0 renal, 50%; in the experiment on COLO 205 colon, 84.5%; with DU-145 prostate, 69.7%; in the experiment with K-562 leukemia, 2.93% (active); in the experiment on MALME-3M melanoma it was 78.9%. Besides, the growth in the experiment with MDA-MB-231 breast is 27.9%; with RXF 393 renal, 70.6%; with SF-268 CNS it was 67.6%; with SF-295 CNS, 100%; in the experiment on SF-539 CNS it was 69.3%; in the experiment with UACC-257 melanoma it was 99.9%. For the same compound, the growth with M14 melanoma was 76.5%.
As for `C=C(C)[C@@H]1CC[C@]2(C)[C@H](C=CC3=C4C[C@@](C)(CO)CC[C@]4(C)CC[C@]32C)[C@@]1(C)CCCN`, the growth in the experiment on NCI-H226 lung was 90.8%; in the experiment with NCI-H322M lung it was -14.3% (active); with NCI-H460 lung it was -86.2% (active); with HOP-92 NSCLC, -52.9% (active); in the experiment with NCI-H522 lung, -43.1% (active); with A549/ATCC NSCLC it was -62.2% (active). In addition, the growth in the experiment on 786-0 renal was -97.3% (active); in the experiment on COLO 205 colon, -64.4% (active); in the experiment with DU-145 prostate it was -72.7% (active); in the experiment with K-562 leukemia it was 0.273% (active); with MALME-3M melanoma, -45.2% (active); with MDA-MB-231 breast, -75.7% (active). Besides, the growth was -69.5% (active) in the experiment on RXF 393 renal; -55.8% (active) with SF-268 CNS; 73.3% with SF-295 CNS; -90% (active) in the experiment on SF-539 CNS; -60.4% (active) in the experiment on UACC-257 melanoma; -66.2% (active) in the experiment on M14 melanoma.
`O=C(Cc1ccc(/C=C/C(=O)c2ncc[nH]2)cc1)Nc1cc(F)c(F)c(F)c1`: the growth with NCI-H226 lung was 95.2%; in the experiment on NCI-H322M lung, 72.8%; in the experiment on HOP-62 NSCLC it was 90.6%; in the experiment with NCI-H460 lung it was 28.2%; in the experiment on HOP-92 NSCLC, 116%; in the experiment on NCI-H522 lung it was 49.1%. Also, the growth in the experiment with A549/ATCC NSCLC was 70.6%; in the experiment on 786-0 renal, 8.88% (active); with COLO 205 colon, 64.9%; in the experiment with DU-145 prostate, 18.7%; with K-562 leukemia it was 18.3%; with MALME-3M melanoma, 93.7%. Besides, the growth is 41.4% with MDA-MB-231 breast; 13.1% in the experiment with RXF 393 renal; 58.3% in the experiment on SF-268 CNS; 77.3% with SF-295 CNS; 5.66% (active) in the experiment with SF-539 CNS; 99.9% in the experiment with UACC-257 melanoma. In the experiment on M14 melanoma, the growth was 85.2%.
Regarding `COc1ccc(-c2cc(C(=O)N3N=C(c4ccc(N)cc4)CC3c3ccc(Cl)cc3)c3cc(OC)ccc3n2)cc1` (stereo unspecified), the growth is 89.1% in the experiment on NCI-H226 lung; 90.9% in the experiment with NCI-H322M lung; 66.6% with HOP-62 NSCLC; 105% in the experiment on NCI-H460 lung; 59.2% with HOP-92 NSCLC; 86.5% in the experiment on A549/ATCC NSCLC. Also, the growth with 786-0 renal was 19.2%; with COLO 205 colon, 96.3%; in the experiment on DU-145 prostate it was 83.7%; in the experiment on K-562 leukemia, 14.6%; with MALME-3M melanoma it was 62.1%; in the experiment with MDA-MB-231 breast, 85%. Moreover, the growth in the experiment with RXF 393 renal was 78.9%; in the experiment on SF-268 CNS, 68.4%; in the experiment on SF-295 CNS, 66.7%; in the experiment with SF-539 CNS it was 15.4%; in the experiment with UACC-257 melanoma it was 77.2%; in the experiment on M14 melanoma, 5.95% (active).
Turning to `Nc1nc(N)c2c(n1)NC(c1cccc(Nc3ccnc4cc(C(F)(F)F)ccc34)c1)CC(c1ccc3c(c1)OCO3)=N2` (stereo unspecified), the growth in the experiment with NCI-H226 lung is 97.7%; with NCI-H322M lung, 96.2%; in the experiment on HOP-62 NSCLC it was 65.7%; in the experiment with NCI-H460 lung, 58.8%; in the experiment on HOP-92 NSCLC, 54.4%; in the experiment on NCI-H522 lung, 42.2%. The growth in the experiment on A549/ATCC NSCLC was 60.3%; with 786-0 renal, 72.6%; with COLO 205 colon, 66.2%; in the experiment with DU-145 prostate, 86.9%; with K-562 leukemia it was 16.1%; in the experiment on MALME-3M melanoma, 72.5%. In addition, the growth is 86.1% in the experiment on MDA-MB-231 breast; 52.2% in the experiment on RXF 393 renal; 68.2% in the experiment with SF-268 CNS; 80% with SF-295 CNS; 95.4% in the experiment on SF-539 CNS; 77.7% in the experiment on UACC-257 melanoma. The growth in the experiment with M14 melanoma is 67.3%.
Turning to `COc1ccc(Nc2ncc(I)c(NCCCNC(=O)C3CCC3)n2)cc1`, the growth with NCI-H226 lung was 5.32% (active); with NCI-H322M lung, 6.78% (active); in the experiment on HOP-62 NSCLC, -21.3% (active); in the experiment with NCI-H460 lung it was 8.88% (active); in the experiment on HOP-92 NSCLC, -7.19% (active); with NCI-H522 lung, 52.2%. The growth was -37.6% (active) in the experiment on A549/ATCC NSCLC; 9.69% (active) in the experiment with 786-0 renal; -59.3% (active) in the experiment on COLO 205 colon; 16.3% in the experiment on DU-145 prostate; 25.7% in the experiment with K-562 leukemia; 41% in the experiment on MALME-3M melanoma. Also, the growth in the experiment with MDA-MB-231 breast is -45.4% (active); with RXF 393 renal, -84.1% (active); in the experiment on SF-268 CNS, 14.7%; with SF-295 CNS it was 20.8%; in the experiment with SF-539 CNS, -34.5% (active); with UACC-257 melanoma, 75.3%. In the experiment with M14 melanoma, the growth is 43%.
As to `O=c1oc2c(cnc3ccccc32)cc1-c1cccc(Cl)c1`, the growth is 96.2% in the experiment with NCI-H226 lung; 104% in the experiment with NCI-H322M lung; 113% with HOP-62 NSCLC; 106% with NCI-H460 lung; 81.7% with HOP-92 NSCLC; 101% in the experiment with NCI-H522 lung. Besides, the growth was 104% with A549/ATCC NSCLC; 106% in the experiment on 786-0 renal; 118% with COLO 205 colon; 108% with DU-145 prostate; 89% with K-562 leukemia; 103% in the experiment with MALME-3M melanoma. Further, the growth in the experiment on MDA-MB-231 breast was 97.6%; with RXF 393 renal it was 112%; in the experiment on SF-268 CNS it was 98.8%; in the experiment with SF-295 CNS, 101%; with SF-539 CNS it was 95.2%; with UACC-257 melanoma it was 101%. For the same compound, the growth in the experiment with M14 melanoma was 112%.
